Measurements taken from paper PMC4552634, “A New Set of Chemical Starting Points with Plasmodium falciparum Transmission-Blocking Potential for Antimalarial Drug Discovery” (PLoS ONE, 2015).
In all, about 13,000 compounds went through this assay and about 3,200 (25%) showed an effect of 50% or more. Some of the results follow.

Test system: P. falciparum stage V gametocytes
Set-up: BacTiter-Glo ATP luminescence viability of purified stage V gametocytes in 384-well plates, per cent inhibition versus DMSO
Conditions: 48 h, 5 µM; inhibitor

Q: `CC(C)c1cc2c(ccc3nc(N)nc(N)c32)o1` [TCMDC-131930] was tested. Which “% Inhibition” value did it give?
A: 25.15%

Q: `C=CCOC(=O)N1CCC(CNCc2cccc(-c3cccc(-c4nc5ccccc5[nH]4)c3)c2)C1.O=C(O)C(F)(F)F` (stereo not drawn) [TCMDC-133046] was tested. Which “% Inhibition” value did it give?
A: -7.738%

Q: Which “% Inhibition” value does the source give for `CN(C)CCN(C)Cc1ccc(-c2ccc3c(Nc4ccc(Oc5ccccc5)cc4)ccnc3c2)o1` [TCMDC-138400] here?
A: 100.2%

Q: With `Cc1cc(N2CCCN(CC3CCCCC3)CC2)nc(Nc2ccc(Br)cc2)n1` [TCMDC-137133] as the molecule, how does the “% Inhibition” value read?
A: -10.88%

Q: For `CCN(CCCN1CCCCC1)c1cc(C)nc(Nc2ccc(C)cc2Br)n1` [TCMDC-132441], which “% Inhibition” value is on record?
A: 94.55%

Q: With `Cn1nc(-c2ccc(NC(=O)Nc3cc(C(F)(F)F)ccc3F)c(F)c2)c2cnc(NCCCn3ccnc3)nc21` [TCMDC-141612] as the molecule, how does the “% Inhibition” value read?
A: 3.105%

Q: For `CN(C)Cc1ccc(-c2cc3ncnc(Nc4ccc(OCc5cccc(F)c5)c(Cl)c4)c3s2)[nH]1` [TCMDC-135507], which “% Inhibition” value is on record?
A: 40.2%

Q: For `O=C(NCCCCN1CCC(c2ccc3c(c2OCCCO)CCCC3)CC1)c1ccc(-c2ccc(C(F)(F)F)cc2)cc1` [TCMDC-138743], which “% Inhibition” value is on record?
A: 141.9%

Q: Which “% Inhibition” value does the source give for `N#Cc1ccc2c(c1)CCN(CCC1CCC(NC(=O)c3ccc(-c4ccccc4)s3)CC1)CC2` (stereo not drawn) [TCMDC-139837] here?
A: -13.04%

Q: `CC(C)N(Cc1ccc(-c2ccc(C(F)(F)F)cc2)cc1)C(=O)Cn1c(SCc2cccc(F)c2F)cc(=O)c2cc(CN3CCCCC3)ccc21` [TCMDC-141593] was tested. Which “% Inhibition” value did it give?
A: 103.1%

Q: `CCOc1cc(C(=O)NCCN(CC)c2cccc(C)c2)ccc1-c1nc2ccc(Cl)cc2[nH]1` [TCMDC-140916] was tested. Which “% Inhibition” value did it give?
A: -6.076%

Q: Which “% Inhibition” value does the source give for `COc1ccc(CNC2Cc3ccccc3C2)cc1-c1ccc(S(=O)(=O)NCc2cccnc2)s1` [TCMDC-132260] here?
A: 33.12%

Q: How did the “% Inhibition” value turn out when `CCOc1cc(C)ccc1C1CCN(CCCCNC(=O)c2cccc(-c3ccc(C(F)(F)F)cc3)c2)CC1` [TCMDC-138534] was run?
A: 29.59%

Q: Which “% Inhibition” value does the source give for `CCN(CC)CCn1c(=N)n(CC(=O)c2ccc(-c3ccccc3)cc2)c2ccccc21` [TCMDC-124026] here?
A: 67.24%

Q: With `CC(C)(CNC(=O)[C@H]1CCCCN1)c1nc(-c2ccc(Cl)c(O)c2)c(-c2ccncc2)[nH]1` [TCMDC-141070] as the molecule, how does the “% Inhibition” value read?
A: -44.74%

Q: `CCn1c(Sc2ccc(C#N)c([N+](=O)[O-])c2)nnc1-c1ccc(OC)cc1` [TCMDC-135602] was tested. Which “% Inhibition” value did it give?
A: 29.96%

Q: For `c1cc(CN2CCCCC2)cc(-c2ccc(-c3nc4ccccc4[nH]3)cc2)c1` [TCMDC-133890], which “% Inhibition” value is on record?
A: -8.246%

Q: How did the “% Inhibition” value turn out when `CC(C)CNCc1cccc(-c2cccc(CNc3ccc4ncccc4c3)c2)c1` [TCMDC-140718] was run?
A: 9.838%

Q: How did the “% Inhibition” value turn out when `COc1ccc(CNCCCCCNCc2ccc(Cl)c(Cl)c2)cc1Cl` [TCMDC-140365] was run?
A: 23.3%

Q: `CCOC(=O)c1ccc(NC(=O)N[C@@H](Cc2ccc(O)cc2)C(=O)NC2CCN(Cc3ccc4c(c3)OCO4)CC2)cc1` [TCMDC-135257] was tested. Which “% Inhibition” value did it give?
A: -19.76%

Q: `CCCc1ccc(Cc2cnc3nc(N)nc(N)c3c2C)cc1` [TCMDC-138046] was tested. Which “% Inhibition” value did it give?
A: 5.48%

Q: `Cc1c(F)cc(C(=O)NC2CC2)cc1-c1ccc2c(cnn2S(=O)(=O)c2ccc(Cl)s2)c1` [TCMDC-135232] was tested. Which “% Inhibition” value did it give?
A: 32.9%

Q: For `Cc1[nH]c2ccc([N+](=O)[O-])cc2c1C1=CCN(C)CC1` [TCMDC-139186], which “% Inhibition” value is on record?
A: -16.2%

Q: Which “% Inhibition” value does the source give for `COCCN1CCN(Cc2ccc(-c3cccc(-c4nc5ccccc5[nH]4)c3)cc2)CC1` [TCMDC-132559] here?
A: 86.66%

Q: How did the “% Inhibition” value turn out when `CN1CCN(CCc2ccc3nc(-c4csc(Cc5cc(Cl)ccc5OCc5ccccc5)n4)[nH]c3c2)CC1` [TCMDC-132171] was run?
A: 95.37%

Q: For `CCCNCc1ccc(-c2ccc(CNC3Cc4ccccc4C3)cc2)nc1` [TCMDC-141616], which “% Inhibition” value is on record?
A: 6.713%

Q: Which “% Inhibition” value does the source give for `CC(C)C[C@H](NC(=O)c1ccc(OCCN2CCOCC2)cc1)C(=O)N[C@H](/C=N/N1CC(=O)NC1=O)CCc1ccccc1` [TCMDC-136155] here?
A: 17.61%

Q: `O=[N+]([O-])c1cccc(CNCC2CCN(Cc3ccc4ccccc4c3)CC2)c1` [TCMDC-141207] was tested. Which “% Inhibition” value did it give?
A: 30.18%

Q: Which “% Inhibition” value does the source give for `O=C(C=Cc1ccc(Cl)c(Cl)c1)NCCCCCN1CCC(CCCNC(=O)c2sc3ccccc3c2Cl)CC1` [TCMDC-139573] here?
A: 86.01%

Q: How did the “% Inhibition” value turn out when `COC(=O)c1cc(/C(C)=N/Nc2nc3ccccc3[nH]2)ccc1O` [TCMDC-139075] was run?
A: -14.17%

Q: For `Cc1nn(C)c(C)c1CN(Cc1nc(-c2cccc(Oc3ccccc3)c2)oc1C)C1CC1` [TCMDC-124629], which “% Inhibition” value is on record?
A: 8.903%

Q: How did the “% Inhibition” value turn out when `COc1ccc(C2CCN(C#N)C2)cc1OC1CCCC1` (stereo not drawn) [TCMDC-131880] was run?
A: 32.2%

Q: Which “% Inhibition” value does the source give for `FC(F)(F)c1ccc2[nH]c(-c3ccc(-c4cccc(CNCc5ccccc5)c4)s3)nc2c1.O=C(O)C(F)(F)F` [TCMDC-132708] here?
A: -60.8%

Q: Which “% Inhibition” value does the source give for `CN(C)CCOc1ccc(-c2cc(-c3ccnc(N)n3)c(-c3ccc(Cl)c(O)c3)o2)cc1` [TCMDC-141338] here?
A: -4.532%

Q: Which “% Inhibition” value does the source give for `COc1ccc(Nc2nc(NN=Cc3cc(Br)c(O)cc3O)nc(Nc3ccc([N+](=O)[O-])cc3)n2)cc1` [TCMDC-124181] here?
A: 28.04%

Q: With `Clc1ccc(Nc2nc(-c3ccccn3)cs2)nc1` [TCMDC-123885] as the molecule, how does the “% Inhibition” value read?
A: 114%

Q: `Cc1ccc(C(O)CNc2ccnc(Nc3cccc(-c4csc(C)n4)c3)n2)cc1` (stereo not drawn) [TCMDC-136570] was tested. Which “% Inhibition” value did it give?
A: 6.544%

Q: For `CCN(CCCN1CCCCC1)c1cc(C)nc(Nc2ccc(F)c(C(F)(F)F)c2)n1` [TCMDC-132433], which “% Inhibition” value is on record?
A: 31.89%

Q: For `CN1CCc2ccc(NC(=O)Nc3ccc(Cl)c(Cl)c3)cc2C1` [TCMDC-133728], which “% Inhibition” value is on record?
A: 0.1652%

Q: For `N#Cc1cccc(NC(=O)c2ccc(S(=O)(=O)NCC3CCCN3CC3CCCCC3)cc2)c1` (stereo not drawn) [TCMDC-133796], which “% Inhibition” value is on record?
A: -13.1%

Q: With `CCN(CC)CCN(Cc1ccc(-c2ccc(C(F)(F)F)cc2)cc1)C(=O)Cn1c(CCc2cccc(F)c2F)nc(=O)c2ccccc21` [TCMDC-140922] as the molecule, how does the “% Inhibition” value read?
A: 60.98%

Q: How did the “% Inhibition” value turn out when `O=C(/C=C/c1ccc(Cl)c(Cl)c1)NCCCCCN1CCCN(C(=O)Nc2ccc(Br)cc2)CC1` [TCMDC-135761] was run?
A: -59.24%

Q: For `CC1(C)N=C(N)NC(NOCC=Cc2ccccc2)=N1` [TCMDC-131690], which “% Inhibition” value is on record?
A: -2.035%

Q: For `Cc1cccc2nc(-c3ccc(-c4ccc(CNCC5CCCO5)cc4)cc3)[nH]c12.O=C(O)C(F)(F)F` (stereo not drawn) [TCMDC-133093], which “% Inhibition” value is on record?
A: -8.859%

Q: For `OCCN1CCN(c2nc(Nc3cccc(F)c3)c3cnn(-c4ccccc4)c3n2)CC1` [TCMDC-124948], which “% Inhibition” value is on record?
A: 87.2%

Q: For `COc1ccc(Cl)cc1N1CCN(CCCNC(=O)c2ccc(-c3nc4cc5ccccc5cc4[nH]3)c(F)c2)CC1` [TCMDC-140099], which “% Inhibition” value is on record?
A: 14.17%

Q: With `CC(C)NCc1cccc(-c2cccc(NC(=O)c3cccc(Cl)c3)c2)c1` [TCMDC-132658] as the molecule, how does the “% Inhibition” value read?
A: 93.91%

Q: `Nc1nc2c(ncn2OC[C@H]2COP(=O)(O)CO2)c(=O)[nH]1` [TCMDC-131638] was tested. Which “% Inhibition” value did it give?
A: 1.746%

Q: With `CCN(CC)CCN(CCCc1ccc(-c2ccc(C(F)(F)F)cc2)cc1)C(=O)Cn1c(CCc2cccc(F)c2F)nc(=O)c2c1CCC2` [TCMDC-140984] as the molecule, how does the “% Inhibition” value read?
A: 42.45%

Q: How did the “% Inhibition” value turn out when `COc1ccc(C2C(C(=O)Nc3ccc4c(c3)OCO4)c3cc(OC)c(OC)cc3C(=O)N2C)cc1` (stereo not drawn) [TCMDC-123593] was run?
A: 37.81%

Q: How did the “% Inhibition” value turn out when `COc1cc(F)c2ncc(Cl)c(CCN3CCC(NCc4ccc5c(c4)NC(=O)CO5)CC3)c2c1` [TCMDC-135623] was run?
A: 24.82%

Q: `Cc1cccc(C(=O)Nc2ccnc(N(C)C3CCN(CC(C)C)CC3)c2)c1` [TCMDC-135023] was tested. Which “% Inhibition” value did it give?
A: -10.51%

Q: How did the “% Inhibition” value turn out when `NCC(NC(=O)c1ccc(-c2c[nH]c3ncccc23)s1)c1ccccc1` (stereo not drawn) [TCMDC-134154] was run?
A: -44.12%

Q: With `O=C(Cc1ccc(NC(=O)c2ccc(O)c(-c3ccc(Cl)c(Cl)c3)c2)cc1)NCCN1CCCCC1` [TCMDC-140861] as the molecule, how does the “% Inhibition” value read?
A: -19.27%

Q: Which “% Inhibition” value does the source give for `CCCc1cc(NCC)nc(Nc2ccc(F)cc2)n1` [TCMDC-134011] here?
A: 18.21%

Q: `CCCC(C)Nc1nc(C)cc(N[C@@H](CC(C)C)C(=O)NC2CCCC2)n1` (stereo partly drawn) [TCMDC-134895] was tested. Which “% Inhibition” value did it give?
A: -73.82%

Q: `Fc1cccc(COc2ccc(Nc3ncnc4ccc(C#C[C@H]5CCCN5)cc34)cc2Cl)c1` [TCMDC-135437] was tested. Which “% Inhibition” value did it give?
A: -6.979%

Q: `FC(F)(F)c1ccc2[nH]c(-c3ccc(-c4cccc(CNCCc5cccnc5)c4)s3)nc2c1.O=C(O)C(F)(F)F` [TCMDC-132874] was tested. Which “% Inhibition” value did it give?
A: 67.94%

Q: With `c1ccc(CN2CCN(CCCCNc3c4ccccc4nc4ccccc34)CC2)cc1` [TCMDC-138009] as the molecule, how does the “% Inhibition” value read?
A: 101.2%

Q: With `S=c1nc(-c2ccccc2)n2ccsc2n1` [TCMDC-123905] as the molecule, how does the “% Inhibition” value read?
A: 9.815%

Q: For `COc1ccccc1C(C)NCC(=O)Nc1cc(C(F)(F)F)ccc1Cl` (stereo not drawn) [TCMDC-125041], which “% Inhibition” value is on record?
A: -2.208%

Q: How did the “% Inhibition” value turn out when `O=C(Nc1ccc(OC2CCN(Cc3ccccc3)CC2)c(Cl)c1)c1cccs1` [TCMDC-133990] was run?
A: 24.3%

Q: For `CC[C@H]1CN2CC[C@H]1C[C@H]2[C@H](O)c1cc(-c2ccc(F)cc2)nc2ccc(OC)cc12` [TCMDC-141195], which “% Inhibition” value is on record?
A: 81.45%
